Holding throughout (assay): yeast three-hybrid, YBZ-1, SC-Leu-His + 0.5 mM 3-AT, 4 days
Common to all, as to details: tags: N-Gal4 AD-HA kept; label: inside an RPR1-promoter hybrid RNA with tandem MS2 sites; ssRNA

The target in test [1] is PUM1 PUF domain R1-RQQ (Homo sapiens, UniProt Q14671 828-1176, S863R;R864Q). Summed up:
(§1)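 Pumilio-1 PUF domain libraries, randomized (NNK) at the three base-contacting residues of each repeat, were co-expressed with matching RNA elements from a centromeric plasmid in strain YBZ-1 (LexA–MS2 coat fusion, HIS3 reporter). Transformants were plated on SC-Leu (input) and SC-Leu-His + 0.5 mM 3-AT (selection) for four days, and repeat regions were PCR-amplified and Illumina-sequenced. The interaction score is the log2 change in variant frequency from input to selection, with pseudocount 1 where absent.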

Test [2] addresses PUM1 PUF domain R1-RNS (Homo sapiens, UniProt Q14671 828-1176, S863R;R864N;Q867S). In a few lines:
as §1

Test [3] has as its target PUM1 PUF domain R1-YAR (Homo sapiens, UniProt Q14671 828-1176, S863Y;R864A;Q867R). Summed up:
as §1

In test [4] the target is PUM1 PUF domain R3-ARP (Homo sapiens, UniProt Q14671 828-1176, C935A;Q939P). Summed up:
as §1

Test [5] has as its target PUM1 PUF domain R3-IFE (Homo sapiens, UniProt Q14671 828-1176, C935I;R936F;Q939E). In a few lines: as §1
Test [6] addresses T1, PUM1 PUF domain R6-AFS (Homo sapiens, UniProt Q14671 828-1176, N1043A;Y1044F;Q1047S).
T1 sequence: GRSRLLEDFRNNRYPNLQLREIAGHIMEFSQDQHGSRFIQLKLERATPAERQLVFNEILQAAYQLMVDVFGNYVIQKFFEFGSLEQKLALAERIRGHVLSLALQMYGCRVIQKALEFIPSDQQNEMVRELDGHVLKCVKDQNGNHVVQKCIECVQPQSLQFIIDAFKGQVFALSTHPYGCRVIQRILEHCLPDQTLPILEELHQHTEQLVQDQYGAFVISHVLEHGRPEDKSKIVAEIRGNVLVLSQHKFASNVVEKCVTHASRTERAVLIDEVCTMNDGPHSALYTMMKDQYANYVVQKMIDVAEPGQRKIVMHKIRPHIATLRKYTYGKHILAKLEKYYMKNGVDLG
Summed up: as §1

Test [7] deals with PUM1 PUF domain R4-TRQ (Homo sapiens, UniProt Q14671 828-1176, N971T;H972R). Summed up:
as §1

In test [8] the target is PUM1 PUF domain R4-EYD (Homo sapiens, UniProt Q14671 828-1176, N971E;H972Y;Q975D). In a few lines:
as §1

The target in test [9] is PUM1 PUF domain R3-PWF (Homo sapiens, UniProt Q14671 828-1176, C935P;R936W;Q939F). In a few lines:
as §1

Test [10] concerns the target PUM1 PUF domain R3-RTG (Homo sapiens, UniProt Q14671 828-1176, C935R;R936T;Q939G). Summed up: as §1

With “GGCUAGAACUAGUGGAUCCCCCGGCGCCCGGCGGCUCGAGCCCGGGUAAGUGUAAAUCGUCUGCAUGCCGCCGGGCGCCAUGCCUGCAGGUCGACUCUAGAAAACAUG”, the binding signal was 3.45 log2 enrichment (interaction score) in [1], 2.4 log2 enrichment (interaction score) in [2] and 6.19 log2 enrichment (interaction score) in test [3].
On to “GGCUAGAACUAGUGGAUCCCCCGGCGCCCGGCGGCUCGAGCCCGGGUAAGUGUAAGUAGUCUGCAUGCCGCCGGGCGCCAUGCCUGCAGGUCGACUCUAGAAAACAUG”, for which the binding signal in [4] is 1.52 log2 enrichment (interaction score); in [5], 5.39 log2 enrichment (interaction score).
For “GGCUAGAACUAGUGGAUCCCCCGGCGCCCGGCGGCUCGAGCCCGGGUAAGUGUAAAUGGUCUGCAUGCCGCCGGGCGCCAUGCCUGCAGGUCGACUCUAGAAAACAUG”, the binding signal in [2] was 0.7 log2 enrichment (interaction score).
As to “GGCUAGAACUAGUGGAUCCCCCGGCGCCCGGCGGCUCGAGCCCGGGUAAGUGUAAAUUGUCUGCAUGCCGCCGGGCGCCAUGCCUGCAGGUCGACUCUAGAAAACAUG”, the binding signal in [3] was 5.79 log2 enrichment (interaction score).
As to “GGCUAGAACUAGUGGAUCCCCCGGCGCCCGGCGGCUCGAGCCCGGGUAAGUGUAAAUAGUCUGCAUGCCGCCGGGCGCCAUGCCUGCAGGUCGACUCUAGAAAACAUG”, the binding signal was 4.92 log2 enrichment (interaction score) in test [4]; 1.74 log2 enrichment (interaction score) in test [6]; 4.68 log2 enrichment (interaction score) in test [7]; 2.77 log2 enrichment (interaction score) in [8]; 3.15 log2 enrichment (interaction score) in test [9].
Take “GGCUAGAACUAGUGGAUCCCCCGGCGCCCGGCGGCUCGAGCCCGGGUAAGUGUAAUUAGUCUGCAUGCCGCCGGGCGCCAUGCCUGCAGGUCGACUCUAGAAAACAUG”: the figures for the binding signal in test [4], in [10] and in test [9] were 1.4 log2 enrichment (interaction score), 2.9 log2 enrichment (interaction score) and 1.18 log2 enrichment (interaction score), respectively.
As to “GGCUAGAACUAGUGGAUCCCCCGGCGCCCGGCGGCUCGAGCCCGGGUAAGUGAAAAUAGUCUGCAUGCCGCCGGGCGCCAUGCCUGCAGGUCGACUCUAGAAAACAUG”, the binding signal in test [6] was 3.01 log2 enrichment (interaction score).
